PubChem BioAssay
Values joined by “and” are separate entries in the source; they are usually repeats but may differ in a detail not shown here. Identical values can stand only once. Active and inactive are the calls of the source. Unless noted, how the calls were made is not given here.

Columns and labels:
[1] = resazurin metabolic signal in HepG2 cells – cell-based, resazurin fluorescence, 24 h, PK04 Diversity Set, profiling panel (AID 1172); details: HepG2 viability, higher = more signal
[2] = budding yeast growth changes without added modifier – OD600, strain BY4716, 24 h, basal condition, primary screen (AID 1173); details: S. cerevisiae BY4716 growth, OD600, 24 h; higher = more signal, called active from +8 up or from −8 down
[3] = viability profiling in MM1S myeloma cells – cell-based, resazurin fluorescence, basal, 24 h, PK04 Diversity Set, profiling panel (AID 1174); details: higher = more signal, called active from +8 up or from −8 down;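 further: MM1S multiple myeloma cell line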
[4] = target: Dihydroorotate dehydrogenase (quinone), mitochondrial (Plasmodium falciparum (isolate 3D7)) (UniProt Q08210); experiment: inhibition of P. falciparum DHODH – biochemical, C-terminal His tag, absorbance 600 nm, primary screen (AID 1175); details: PfDHODH enzyme, DCIP absorbance 600 nm; higher = more signal, called active from +8 up or from −8 down;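 further: recombinant parasite enzyme with a five histidine tag at its C terminus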
[5] = inhibition of PAO1 biofilm formation – strain PAO1, LB-PBS medium, absorbance 600 nm, primary screen (AID 1176); details: P. aeruginosa PAO1 growth/biofilm, A600, 12 h; higher = more signal
[6] = growth modulation of vineyard yeast isolate – strain RM11-1a, OD600, basal, 24 h, primary screen (AID 1177);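 further: cultures grown under basal conditions with no added stressor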; details: S. cerevisiae RM11-1a growth, OD600, 24 h; higher = more signal, called active from +8 up or from −8 down
[7] = growth of efflux-deficient E. coli DRC39 – strain DRC39, OD650, 24 h, E. coli filamentation inducers, primary screen (AID 1178);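 further: growth measured as culture turbidity by optical density at 650 nm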; details: E. coli DRC39 acrAB, higher = more signal, called active from +8 up or from −8 down
[8] = growth of efflux-deficient E. coli DRC39 – strain DRC39, OD650, 48 h, E. coli filamentation inducers, primary screen (AID 1179);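 further: screen aims at cell division blockers that make cells filament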; details: E. coli DRC39 delta-acrAB growth, higher = more signal, called active from +8 up or from −8 down
[9] = viability profiling in RPMI8226 myeloma cells – cell-based, resazurin fluorescence, basal, 24 h, PK04 Diversity Set, profiling panel (AID 1180); details: higher = more signal;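 further: RPMI8826 multiple myeloma cell line at 5000 cells per well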
[10] = target: E3 ubiquitin-protein ligase XIAP (Homo sapiens) (UniProt P98170); experiment: small molecules binding XIAP protein – biophysical, small-molecule microarray, fluorescence 635 nm, primary screen (AID 1181); details: higher = more signal;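 further: score merges 667 nm emission and signal to noise over triplicate slides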
[11] = tested on: XIP peptide (Xip251-270) binding; experiment: XIP fragment 251-270 binding compounds – biochemical, small-molecule microarray, fluorescence 635/667 nm, 0.1 µg/mL protein, primary screen (AID 1182); details: fluorescent protein binding, 635 nm, higher = more signal, called active from +8 up or from −8 down
XIP peptide (Xip251-270) = experiment: compounds binding XIP fragment 251-270 – biochemical, small-molecule microarray, fluorescence 635/667 nm, 0.5 µg/mL protein, primary screen (AID 1183); details: fluorescence 635 nm, higher = more signal
[12] = blood-stage malaria parasite viability loss – strain 3D7, DAPI fluorescence, 100 nL, primary screen (AID 1184);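 further: parasites grown inside human red blood cells in medium with human serum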; details: P. falciparum 3D7 growth, 3 d, higher = more signal
[13] = target: Homeobox protein Hox-A13 (Mus musculus) (UniProt Q62424); experiment: disruptors of Hoxa13 oligonucleotide interaction – biochemical, fluorescence polarization, labeled oligonucleotide, primary screen (AID 1185); details: Hoxa13:DNA binding, 15 min, higher = more signal, called active from +8 up or from −8 down
[14] = blockers of DNA damage checkpoint Chk1 activation – imaging, HeLa, hydroxyurea, phospho-Chk1 antibody, percent positive cells, primary screen (AID 1186); details: hydroxyurea-induced phospho-Chk1 immunofluorescence imaging, higher = more signal
[15] = blockers of DNA damage checkpoint Chk1 activation – imaging, HeLa, hydroxyurea, phospho-Chk1 nuclear intensity, primary screen (AID 1187); details: hydroxyurea-induced phospho-Chk1 immunofluorescence imaging, higher = more signal

Sequence of Homeobox protein Hox-A13 (Mus musculus) (Q62424 whole entry, looked up): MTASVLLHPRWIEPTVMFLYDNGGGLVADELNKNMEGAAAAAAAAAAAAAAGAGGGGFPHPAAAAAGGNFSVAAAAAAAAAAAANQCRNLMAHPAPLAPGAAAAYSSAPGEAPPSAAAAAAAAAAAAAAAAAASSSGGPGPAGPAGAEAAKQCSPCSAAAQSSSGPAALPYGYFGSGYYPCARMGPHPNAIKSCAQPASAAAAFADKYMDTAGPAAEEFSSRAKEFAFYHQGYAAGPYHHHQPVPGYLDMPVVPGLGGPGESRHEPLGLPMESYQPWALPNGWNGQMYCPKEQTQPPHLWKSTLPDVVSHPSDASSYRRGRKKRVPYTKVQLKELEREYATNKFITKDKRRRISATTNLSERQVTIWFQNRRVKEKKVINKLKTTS
Sequence of Dihydroorotate dehydrogenase (quinone), mitochondrial (Plasmodium falciparum (isolate 3D7)) (Q08210 whole entry, looked up): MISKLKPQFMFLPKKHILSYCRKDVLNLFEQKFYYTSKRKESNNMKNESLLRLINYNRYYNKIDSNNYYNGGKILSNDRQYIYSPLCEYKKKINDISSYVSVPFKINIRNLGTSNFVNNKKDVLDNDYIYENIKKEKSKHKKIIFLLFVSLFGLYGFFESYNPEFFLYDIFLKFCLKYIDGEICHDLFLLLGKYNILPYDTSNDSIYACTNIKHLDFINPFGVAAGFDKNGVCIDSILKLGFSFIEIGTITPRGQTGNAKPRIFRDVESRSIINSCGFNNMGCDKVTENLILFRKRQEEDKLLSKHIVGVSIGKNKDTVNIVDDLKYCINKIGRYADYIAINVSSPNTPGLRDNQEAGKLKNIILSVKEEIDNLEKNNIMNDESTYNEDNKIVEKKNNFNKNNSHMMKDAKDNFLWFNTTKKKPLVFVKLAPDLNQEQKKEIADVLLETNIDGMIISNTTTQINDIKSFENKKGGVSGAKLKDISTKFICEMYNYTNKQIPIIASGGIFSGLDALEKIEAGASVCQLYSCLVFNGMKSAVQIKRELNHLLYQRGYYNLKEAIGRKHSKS
Sequence of E3 ubiquitin-protein ligase XIAP (Homo sapiens) (P98170 whole entry, looked up, the tested form may be a part): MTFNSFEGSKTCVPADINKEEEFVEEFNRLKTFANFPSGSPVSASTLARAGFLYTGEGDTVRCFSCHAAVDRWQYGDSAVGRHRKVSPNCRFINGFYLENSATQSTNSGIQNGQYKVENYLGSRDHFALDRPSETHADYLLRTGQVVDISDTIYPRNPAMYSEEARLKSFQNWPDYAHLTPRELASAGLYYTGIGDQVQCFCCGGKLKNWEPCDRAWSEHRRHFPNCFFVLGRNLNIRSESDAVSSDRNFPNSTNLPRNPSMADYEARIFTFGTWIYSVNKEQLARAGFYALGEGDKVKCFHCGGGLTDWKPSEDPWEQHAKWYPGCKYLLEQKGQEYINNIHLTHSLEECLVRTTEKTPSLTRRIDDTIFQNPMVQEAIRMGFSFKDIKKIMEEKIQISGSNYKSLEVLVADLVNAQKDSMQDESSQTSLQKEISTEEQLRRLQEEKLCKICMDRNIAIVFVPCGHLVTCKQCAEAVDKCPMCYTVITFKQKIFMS

| Structure (SMILES) | z-score [1] | z-score [2] | z-score [3] | composite z-score [4] | z-score [5] | z-score [6] | z-score [7] | z-score [8] | z-score [9] | composite z-score [10] | composite z-score [11] | composite z-score (XIP peptide (Xip251-270)) | z-score [12] | z-score [13] | z-score [14] | z-score [15] |
| --- | --- | --- | --- | --- | --- | --- | --- | --- | --- | --- | --- | --- | --- | --- | --- | --- |
| C=C[C@@H](C)[C@@H](O)c1ccc(O)c2ccccc12 | -0.278 and 0.0891 | -14.7 (active) and -15 (active) | -0.938 (inactive) and -1.51 (inactive) | -2.38 (inactive) and -3.35 (inactive) | 0.814 (inactive) and -0.0697 (inactive) | -0.143 (inactive) and 0.291 (inactive) | 0.652 (inactive) and 0.297 (inactive) | 0.347 (inactive) and 0.106 (inactive) | -0.777 and -1.42 | -0.22 and 1.24 | 0.238 (inactive) and 0.467 (inactive) | -0.54 and -0.684 | 1.31 and -0.772 | -3.43 (inactive) and -4.33 (inactive) | 0.789 (inactive) and 0.536 (inactive) | 1.17 (inactive) and 0.193 (inactive) |
| C=CCN(C(=O)C(c1cccs1)N(C(=O)/C=C\C(=O)O)c1c(Cl)cccc1CO)C(C)(C)C (stereo unspecified) | -0.842 and -0.839 | 0.0318 (inactive) and -0.393 (inactive) | -0.525 (inactive) and -0.895 (inactive) | -1.77 (inactive) and -0.93 (inactive) | -0.304 (inactive) and -0.677 (inactive) | -0.107 (inactive) and -0.495 (inactive) | -0.514 (inactive) and -0.291 (inactive) | -0.372 (inactive) and -0.102 (inactive) | -0.554 and -1.29 | -0.191 and 0.1 | -0.0516 (inactive) and 0.0403 (inactive) | 0.689 and -1.16 | 1.83 and 1.67 | 0.131 (inactive) and -0.43 (inactive) | 0.221 (inactive) and 0.501 (inactive) | 0.711 (inactive) and 0.634 (inactive) |
| C=CCN(Cc1ccccc1)C(=O)C(c1cccs1)N(C(=O)/C=C\C(=O)O)c1c(Cl)cccc1CO (stereo unspecified) | 0.201 and -0.418 | -0.0348 (inactive) and -0.539 (inactive) | 0.258 (inactive) and -0.385 (inactive) | 0.607 (inactive) and 1.16 (inactive) | 0.165 (inactive) and -0.208 (inactive) | 0.0233 (inactive) and -0.276 (inactive) | 0.759 (inactive) and 0.391 (inactive) | -1.34 (inactive) and 0.456 (inactive) | -0.124 and -1 | -0.0172 and -0.359 | -0.422 (inactive) and -0.522 (inactive) | -0.367 and -1.55 | -0.82 and -0.106 | 1.14 (inactive) and 0.425 (inactive) | -0.347 (inactive) and 0.628 (inactive) | 0.0032 (inactive) and 0.521 (inactive) |
| CCC[C@@H]1C[C@@]1(CCC)[C@@H](NC(=O)c1ccc(-c2ccccc2)cc1)c1cccc(Cl)c1 | 0.791 and 0.395 | 0.0143 (inactive) and 1.49 (inactive) | -0.0393 (inactive) and -0.312 (inactive) | -0.824 (inactive) and 0.499 (inactive) | 1 (inactive) and 0.343 (inactive) | 0.38 (inactive) and 1.47 (inactive) | -0.505 (inactive) and -0.336 (inactive) | -0.61 (inactive) and -0.0929 (inactive) | 0.889 and -0.275 | -0.0305 and 0.0623 | 0.176 (inactive) and 0.184 (inactive) | -0.659 and 0.146 | -0.687 and -1.16 | -3.47 (inactive) and -5.25 (inactive) | 0.722 (inactive) and 0.514 (inactive) | -0.198 (inactive) and 0.301 (inactive) |
| CC(CO)N1C(=O)[C@@H]2C3C(=O)OCCC=C[C@H]3OC23C=CCN(C(C)(C)C)C(=O)[C@@H]13 (stereo partly specified) | -0.0539 and 0.0517 | 1.97 (inactive) and -0.0328 (inactive) | -1.28 (inactive) and -0.719 (inactive) | -7.96 (inactive) and -3.06 (inactive) | -0.317 (inactive) and 0.329 (inactive) | 1.01 (inactive) and -1.12 (inactive) | -0.57 (inactive) and -0.149 (inactive) | -0.672 (inactive) and -0.246 (inactive) | -0.896 and -0.817 | -0.157 and 0.517 | -0.516 (inactive) and 0.463 (inactive) | -0.947 and -0.179 | 0.35 and 0.567 | -5.55 (inactive) and -5.92 (inactive) | 0.545 (inactive) and -0.0027 (inactive) | -0.0537 (inactive) and -0.28 (inactive) |
| C[N+](C)(C)CCCCCCNC(=O)[C@H]1C[C@H]2C(=O)N[C@@H](CCCC[N+](C)(C)C)C(=O)N2[C@H]1c1ccc(O)cc1 | -0.0179 and -0.609 | -0.214 (inactive) and 0.205 (inactive) | -0.0993 (inactive) and -1.52 (inactive) | -1.01 (inactive) and -0.373 (inactive) | 2.63 (inactive) and 0.351 (inactive) | 0.281 (inactive) and 0.826 (inactive) | 0.0781 (inactive) and 0.75 (inactive) | -0.978 (inactive) and 1.03 (inactive) | -0.818 and -0.584 | -0.22 and -0.265 | 0.0514 (inactive) and -0.283 (inactive) | 0.0535 and -0.189 | -1.28 and 0.581 | 0.627 (inactive) and -1.31 (inactive) | -0.563 (inactive) and 0.0546 (inactive) | -0.225 (inactive) and -0.0689 (inactive) |
| C=C[C@H](OC)[C@@H](O)c1ccc(OCCO)cc1 | -0.843 and 0.501 | -0.43 (inactive) and -1.55 (inactive) | -0.887 (inactive) and 0.51 (inactive) | -0.0113 (inactive) and -0.134 (inactive) | 0.0123 (inactive) and 1.37 (inactive) | 0.952 (inactive) and -0.0987 (inactive) | -0.258 (inactive) and 1.78 (inactive) | -0.366 (inactive) and 1.8 (inactive) | -1.28 and 1.05 | -0.206 and -0.352 | 0.632 (inactive) and -0.235 (inactive) | -1.15 and -0.537 | 0.0026 and 0.809 | -0.791 (inactive) and -0.187 (inactive) | 0.228 (inactive) and 0.524 (inactive) | 0.0287 (inactive) and 0.865 (inactive) |
| C=CCN(Cc1ccccc1)C(=O)C1N(CCCCCCO)C(=O)C2C(C(=O)O)C3C=CC21O3 (stereo unspecified) | -0.29 and 0.875 | -0.356 (inactive) and -0.726 (inactive) | -0.231 (inactive) and 0.723 (inactive) | -0.248 (inactive) and -1.43 (inactive) | 0.95 (inactive) and 0.441 (inactive) | -0.325 (inactive) and -0.784 (inactive) | 0.0108 (inactive) and 0.14 (inactive) | -0.187 (inactive) and -0.172 (inactive) | -0.615 and 0.439 | 0.0898 and -0.395 | -0.0934 (inactive) and -0.383 (inactive) | -0.673 and 0.372 | 0.865 and 1.05 | -0.888 (inactive) and 0.0908 (inactive) | 0.909 (inactive) and 0.53 (inactive) | 0.798 (inactive) and 0.751 (inactive) |
| C=CCN(C(=O)C(c1cccs1)N(C(=O)/C=C\C(=O)O)c1ccc(CCO)cc1)C(C)(C)C (stereo unspecified) | -0.388 and -0.35 | -2.06 (inactive) and -0.483 (inactive) | 0.448 (inactive) and 0.224 (inactive) | -2.45 (inactive) and -0.818 (inactive) | 0.289 (inactive) and -0.332 (inactive) | -0.0345 (inactive) and -0.122 (inactive) | 0.592 (inactive) and -0.113 (inactive) | 0.864 (inactive) and 0.356 (inactive) | 0.0456 and 0.0755 | -0.232 and -0.145 | 0.356 (inactive) and 1.08 (inactive) | -0.998 and 0.187 | -0.21 and -0.719 | 0.0682 (inactive) and -0.369 (inactive) | 0.632 (inactive) and 1.03 (inactive) | 0.344 (inactive) and 0.743 (inactive) |
| O=C1NC(=O)C2C1C=CC(C(O)c1ccc([N+](=O)[O-])cc1)N2Nc1ccc(Cl)cc1Cl (stereo unspecified) | -1.01 and 0.266 | -8.52 (active) and -8.8 (active) | 0.52 (inactive) and -0.103 (inactive) | -0.87 (inactive) and -1.11 (inactive) | 2.4 (inactive) and 2.49 (inactive) | -0.728 (inactive) and -1.12 (inactive) | -0.0259 (inactive) and 0.6 (inactive) | -0.568 (inactive) and 0.615 (inactive) | 0.425 and 0.122 | -0.0102 and 0.0975 | 0.376 (inactive) and 0.385 (inactive) | 0.762 and 0.163 | 0.698 and 0.664 | -5.8 (inactive) | -0.85 (inactive) and -0.665 (inactive) | -1.15 (inactive) and -0.297 (inactive) |
| C=CCN(C(=O)C1N(CCOCCO)C(=O)C2C(C(=O)O)C3C=CC21O3)C(C)(C)C (stereo unspecified) | 0.0542 and -0.741 | -0.0565 (inactive) and 0.494 (inactive) | -0.2 (inactive) and -1.16 (inactive) | 0.256 (inactive) and 1.36 (inactive) | -0.0558 (inactive) and 0.578 (inactive) | -0.0478 (inactive) and -0.166 (inactive) | -0.335 (inactive) and -0.685 (inactive) | -0.664 (inactive) and -0.923 (inactive) | -0.244 and -1.69 | 0.0009 and -0.0369 | -0.348 (inactive) and -0.346 (inactive) | 0.102 and -0.294 | -0.283 and -0.145 | -1.32 (inactive) and -0.575 (inactive) | -0.262 (inactive) and -0.147 (inactive) | -0.47 (inactive) and 0.312 (inactive) |
